The supplement of paper PMC10849652
About 7,900 targets were measured; listed, in parts, are those with a hit and a random draw of the rest. About 0.6% of all pairs of compound and target were hits. Unmarked numbers belong to inactive results.

What was measured:
Assay in all cases: log2 fold change, soluble protein after heating vs DMSO (PISA); higher = thermal stabilisation; K562 cells, 10 uM, 30 min; active = over 0.2 and 3.5 SD of the protein, either way, in both replicates (recomputed)
[1] = compound: CC[C@@H]1C(=O)N(C)c2cnc(Nc3ccc(C(=O)NC4CCN(C)CC4)cc3OC)nc2N1C1CCCC1
Summary of the method: (§1)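 Soluble protein was defined as the supernatant after 21,000xg for 90 min. It came from K562 cells at 2×10^6 cells/mL given 10 μM compound for 30 min, heated in aliquots for 3 min across 48°C-58°C, pooled, and extracted in PBS with 0.5% NP-40 at 4°C, and was quantified by TMTpro 16plex LC-MS/MS with equalised channel sums. Thermal stability against control samples, from duplicates, is reported as log2 fold change.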

[2] = compound: CC[C@@H]1C(=O)N(C)c2cnc(Nc3ccc(C(=O)N[C@H]4CC[C@H](N5CCN(CC6CC6)CC5)CC4)cc3OC)nc2N1C(C)C [volasertib]
Summary of the method: as §1

[3] = compound: CC[C@H](C)N1C=C(C2=C(C=C(C=C21)C3=CN=C(C=C3)N4CCNCC4)C(=O)NCC5=C(C=C(NC5=O)C)C)C
Summary of the method: as §1

[4] = compound: CC[C@H](C)[C@@H](C(=O)N[C@@H]([C@@H](C)O)C(=O)N[C@@H](CC(C)C)C(=O)[C@]1(CO1)C)NC(=O)[C@H]([C@@H](C)CC)N(C)C(=O)C [epoxomicin]
Summary of the method: as §1

[5] = compound: CCn1c(C(=O)N(C2CC2)C2CC2)cc2c3c(ncn3C)c(Nc3cc(C)n(C)n3)nc21
Summary of the method: as §1

[6] = compound: CCn1cc(-c2ccnc3[nH]c(-c4cccc(CN(C)C)c4)cc23)c(-c2ccc(NC(=O)N(C)C)cc2)n1
Summary of the method: as §1

[7] = compound: CN(C)CC(=O)Nc1ccc2[nH]c(=O)c3ccccc3c2c1
Summary of the method: as §1

[8] = compound: CN(CCOC1=CC=C(C=C1)C[C@H]2C(=O)NC(=O)S2)C3=CC=CC=N3 (racemic) [rosiglitazone]
Summary of the method: as §1

[9] = compound: CN1C2=C(C3=C1C(=O)N(N=C3)CC4=CC(=CC=C4)N)SC(=C2)S(=O)C
Summary of the method: as §1

[10] = compound: CN1CCC(CNc2ccc3ncc(-c4cccc(OC(F)(F)F)c4)n3n2)CC1
Summary of the method: as §1

[11] = compound: CN1CCN(CCOc2cc(OC3CCOCC3)c3c(Nc4c(Cl)ccc5c4OCO5)ncnc3c2)CC1 [saracatinib]
Summary of the method: as §1

[12] = compound: CN1CCN(c2nc(C3=C(c4c[nH]c5ccccc45)C(=O)NC3=O)c3ccccc3n2)CC1 [sotrastaurin]
Summary of the method: as §1

[13] = compound: CN1CC[C@H](c2c(O)cc(O)c3c(=O)cc(-c4ccccc4Cl)oc23)[C@H](O)C1 [alvocidib]
Summary of the method: as §1

[14] = compound: CN1CCc2c(c3ccccc3n2Cc2ccc(C(=O)NO)cc2)C1 [Tubastatin A]
Summary of the method: as §1

[15] = compound: CNC(=O)C1=CC=CC=C1NC2=NC(=NC=C2Cl)NC3=C(C=C(C=C3)N4CCOCC4)OC
Summary of the method: as §1

[16] = compound: CNC(=O)c1ccc(Nc2ncc(C(F)(F)F)c(NCc3nccnc3N(C)S(C)(=O)=O)n2)cc1 [defactinib]
Summary of the method: as §1

[17] = compound: CNCc1ccc(-c2[nH]c3cc(F)cc4c3c2CCNC4=O)cc1 [rucaparib]
Summary of the method: as §1

[18] = compound: CNc1nc(-c2ccc3c(N)n[nH]c3c2)cc(N2C[C@@H](C(=O)NC3CCCCC3)CC[C@H]2C)n1
Summary of the method: as §1

[19] = compound: COC(=O)N[C@@H](C)CNc1nccc(-c2cn(C(C)C)nc2-c2cc(Cl)cc(NS(C)(=O)=O)c2F)n1 [encorafenib]
Summary of the method: as §1

[20] = compound: COC(=O)[C@H](CCSC)NC(=O)C1=C(C=C(C=C1)NC[C@H](CS)N)C2=CC=CC=C2
Summary of the method: as §1

Sequence of UniProt Q04759 (Q04759 whole entry, looked up): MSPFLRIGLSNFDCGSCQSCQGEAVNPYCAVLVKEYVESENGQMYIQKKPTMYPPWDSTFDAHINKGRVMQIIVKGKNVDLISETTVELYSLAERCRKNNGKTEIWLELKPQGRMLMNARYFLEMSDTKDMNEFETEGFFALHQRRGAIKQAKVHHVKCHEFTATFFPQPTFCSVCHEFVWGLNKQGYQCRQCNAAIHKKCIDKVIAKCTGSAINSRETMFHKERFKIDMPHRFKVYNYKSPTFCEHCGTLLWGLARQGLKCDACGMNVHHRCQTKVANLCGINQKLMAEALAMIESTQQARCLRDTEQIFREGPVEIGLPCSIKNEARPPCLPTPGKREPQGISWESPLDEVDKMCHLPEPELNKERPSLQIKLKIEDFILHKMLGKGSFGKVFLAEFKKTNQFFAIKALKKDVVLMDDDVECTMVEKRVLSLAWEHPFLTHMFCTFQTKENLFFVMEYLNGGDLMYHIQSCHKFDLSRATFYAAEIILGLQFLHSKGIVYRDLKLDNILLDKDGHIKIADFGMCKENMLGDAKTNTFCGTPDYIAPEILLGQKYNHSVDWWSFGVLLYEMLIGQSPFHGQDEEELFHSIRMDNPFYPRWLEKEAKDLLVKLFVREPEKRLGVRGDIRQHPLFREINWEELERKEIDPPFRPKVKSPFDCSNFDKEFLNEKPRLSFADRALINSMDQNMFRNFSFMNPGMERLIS
Sequence of UniProt P28340 (P28340 whole entry, looked up): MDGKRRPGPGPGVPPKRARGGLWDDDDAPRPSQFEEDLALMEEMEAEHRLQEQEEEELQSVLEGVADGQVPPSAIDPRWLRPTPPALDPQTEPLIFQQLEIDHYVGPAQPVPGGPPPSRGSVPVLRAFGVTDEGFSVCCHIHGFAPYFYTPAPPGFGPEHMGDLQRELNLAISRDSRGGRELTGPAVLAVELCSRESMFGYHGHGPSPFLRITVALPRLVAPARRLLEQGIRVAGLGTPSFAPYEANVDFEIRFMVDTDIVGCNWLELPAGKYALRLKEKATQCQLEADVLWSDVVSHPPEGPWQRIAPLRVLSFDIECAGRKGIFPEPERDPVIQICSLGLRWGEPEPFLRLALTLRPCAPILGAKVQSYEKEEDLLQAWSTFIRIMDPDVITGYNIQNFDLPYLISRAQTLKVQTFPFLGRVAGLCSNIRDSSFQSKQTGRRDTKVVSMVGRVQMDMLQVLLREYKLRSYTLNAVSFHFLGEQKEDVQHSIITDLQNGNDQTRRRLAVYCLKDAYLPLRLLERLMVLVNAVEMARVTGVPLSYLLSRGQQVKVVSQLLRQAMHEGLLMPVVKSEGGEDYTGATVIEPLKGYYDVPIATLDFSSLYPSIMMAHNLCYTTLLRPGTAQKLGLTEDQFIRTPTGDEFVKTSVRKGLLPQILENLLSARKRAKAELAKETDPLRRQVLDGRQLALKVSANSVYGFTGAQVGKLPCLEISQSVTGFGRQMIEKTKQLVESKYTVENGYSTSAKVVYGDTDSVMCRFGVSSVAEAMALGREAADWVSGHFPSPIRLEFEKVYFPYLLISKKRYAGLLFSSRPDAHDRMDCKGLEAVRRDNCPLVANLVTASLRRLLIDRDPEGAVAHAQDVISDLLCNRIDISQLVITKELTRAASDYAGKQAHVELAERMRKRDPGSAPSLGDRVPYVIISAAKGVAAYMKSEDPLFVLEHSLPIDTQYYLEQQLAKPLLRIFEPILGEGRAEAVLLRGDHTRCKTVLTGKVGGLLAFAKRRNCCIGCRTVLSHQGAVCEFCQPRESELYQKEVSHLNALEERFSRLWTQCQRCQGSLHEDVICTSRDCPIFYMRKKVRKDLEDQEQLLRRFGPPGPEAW
Sequence of UniProt Q16537 (Q16537 whole entry, looked up): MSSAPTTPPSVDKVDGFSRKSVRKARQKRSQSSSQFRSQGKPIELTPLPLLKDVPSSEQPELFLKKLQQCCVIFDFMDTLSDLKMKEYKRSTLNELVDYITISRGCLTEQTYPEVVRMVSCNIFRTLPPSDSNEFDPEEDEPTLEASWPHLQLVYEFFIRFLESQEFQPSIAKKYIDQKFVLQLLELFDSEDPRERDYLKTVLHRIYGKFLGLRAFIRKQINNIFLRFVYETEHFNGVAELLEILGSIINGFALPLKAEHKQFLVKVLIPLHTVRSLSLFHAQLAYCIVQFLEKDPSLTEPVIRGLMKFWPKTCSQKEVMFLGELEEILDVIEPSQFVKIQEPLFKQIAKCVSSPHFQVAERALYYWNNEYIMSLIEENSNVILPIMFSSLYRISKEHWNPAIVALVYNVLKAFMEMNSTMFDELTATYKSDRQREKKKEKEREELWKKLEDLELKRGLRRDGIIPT
Sequence of UniProt O15355 (O15355 whole entry, looked up): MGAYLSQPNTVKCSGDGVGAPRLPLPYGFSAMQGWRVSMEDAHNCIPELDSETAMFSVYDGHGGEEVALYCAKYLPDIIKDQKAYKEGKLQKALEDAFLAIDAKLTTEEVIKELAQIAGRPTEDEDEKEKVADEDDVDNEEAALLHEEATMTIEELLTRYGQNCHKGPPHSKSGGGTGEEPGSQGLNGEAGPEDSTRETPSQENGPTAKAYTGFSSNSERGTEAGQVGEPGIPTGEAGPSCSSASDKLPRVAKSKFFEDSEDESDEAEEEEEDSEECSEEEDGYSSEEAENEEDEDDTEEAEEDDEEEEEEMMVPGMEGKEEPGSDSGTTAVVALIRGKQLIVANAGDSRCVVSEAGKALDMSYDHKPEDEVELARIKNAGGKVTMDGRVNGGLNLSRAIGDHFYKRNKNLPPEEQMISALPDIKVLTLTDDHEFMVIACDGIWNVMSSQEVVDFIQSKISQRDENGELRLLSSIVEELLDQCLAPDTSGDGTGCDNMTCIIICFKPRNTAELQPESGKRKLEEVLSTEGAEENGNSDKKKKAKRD
Sequence of UniProt Q86W56 (Q86W56 whole entry, looked up): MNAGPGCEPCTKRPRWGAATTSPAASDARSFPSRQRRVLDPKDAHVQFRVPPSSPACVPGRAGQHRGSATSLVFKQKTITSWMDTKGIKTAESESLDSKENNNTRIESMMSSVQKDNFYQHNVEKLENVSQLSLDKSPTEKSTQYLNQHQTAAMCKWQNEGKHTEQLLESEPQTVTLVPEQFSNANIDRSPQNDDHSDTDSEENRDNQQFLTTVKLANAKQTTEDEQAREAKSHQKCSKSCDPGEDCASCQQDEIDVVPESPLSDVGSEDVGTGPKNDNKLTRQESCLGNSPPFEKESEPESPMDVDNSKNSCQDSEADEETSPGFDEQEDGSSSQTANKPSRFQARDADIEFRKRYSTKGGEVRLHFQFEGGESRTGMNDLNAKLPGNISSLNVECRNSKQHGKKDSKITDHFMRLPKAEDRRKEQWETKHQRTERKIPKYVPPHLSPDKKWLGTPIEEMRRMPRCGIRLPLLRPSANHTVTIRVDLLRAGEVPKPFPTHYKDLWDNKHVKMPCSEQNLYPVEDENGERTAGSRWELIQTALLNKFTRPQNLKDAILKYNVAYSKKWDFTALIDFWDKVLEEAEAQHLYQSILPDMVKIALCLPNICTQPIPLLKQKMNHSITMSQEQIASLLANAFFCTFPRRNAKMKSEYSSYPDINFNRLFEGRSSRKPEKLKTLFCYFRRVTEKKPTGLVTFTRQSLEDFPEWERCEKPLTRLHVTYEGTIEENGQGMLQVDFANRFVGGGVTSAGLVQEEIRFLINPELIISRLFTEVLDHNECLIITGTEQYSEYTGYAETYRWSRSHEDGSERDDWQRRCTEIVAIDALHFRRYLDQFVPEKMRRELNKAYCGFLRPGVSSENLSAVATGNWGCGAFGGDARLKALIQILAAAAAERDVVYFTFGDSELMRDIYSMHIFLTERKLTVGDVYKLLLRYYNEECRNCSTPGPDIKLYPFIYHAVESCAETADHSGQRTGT
Sequence of UniProt Q32M88 (Q32M88 whole entry, looked up): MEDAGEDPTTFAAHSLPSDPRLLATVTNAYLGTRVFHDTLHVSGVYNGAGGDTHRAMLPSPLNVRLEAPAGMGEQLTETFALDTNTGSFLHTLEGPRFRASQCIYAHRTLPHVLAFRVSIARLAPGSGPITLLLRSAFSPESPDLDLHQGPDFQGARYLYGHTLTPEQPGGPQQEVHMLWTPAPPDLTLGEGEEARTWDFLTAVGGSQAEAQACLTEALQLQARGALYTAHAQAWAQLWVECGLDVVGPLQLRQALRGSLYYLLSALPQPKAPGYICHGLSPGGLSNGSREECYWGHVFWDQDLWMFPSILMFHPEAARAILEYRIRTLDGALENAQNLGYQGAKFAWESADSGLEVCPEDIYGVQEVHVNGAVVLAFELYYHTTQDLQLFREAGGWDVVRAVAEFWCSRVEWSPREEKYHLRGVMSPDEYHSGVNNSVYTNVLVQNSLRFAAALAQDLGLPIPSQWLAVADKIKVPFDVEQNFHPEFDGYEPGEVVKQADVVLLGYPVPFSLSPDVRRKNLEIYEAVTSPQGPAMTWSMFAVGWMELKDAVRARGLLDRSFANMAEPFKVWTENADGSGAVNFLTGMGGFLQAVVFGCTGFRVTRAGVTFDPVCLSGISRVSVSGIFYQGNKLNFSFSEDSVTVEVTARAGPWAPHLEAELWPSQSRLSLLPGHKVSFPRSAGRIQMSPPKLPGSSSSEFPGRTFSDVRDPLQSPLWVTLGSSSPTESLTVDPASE
Sequence of UniProt Q00577 (Q00577 whole entry, looked up): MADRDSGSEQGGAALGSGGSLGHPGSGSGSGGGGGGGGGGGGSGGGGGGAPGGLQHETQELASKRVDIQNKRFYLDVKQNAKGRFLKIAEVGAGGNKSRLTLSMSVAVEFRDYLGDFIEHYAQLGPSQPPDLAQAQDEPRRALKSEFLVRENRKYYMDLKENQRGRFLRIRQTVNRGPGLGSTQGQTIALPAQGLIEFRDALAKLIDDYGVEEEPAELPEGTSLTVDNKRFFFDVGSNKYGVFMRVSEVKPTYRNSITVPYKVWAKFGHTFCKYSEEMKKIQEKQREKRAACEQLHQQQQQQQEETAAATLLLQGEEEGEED

Target	log2 fold change [1]	log2 fold change [2]	log2 fold change [3]	log2 fold change [4]	log2 fold change [5]	log2 fold change [6]	log2 fold change [7]	log2 fold change [8]	log2 fold change [9]	log2 fold change [10]	log2 fold change [11]	log2 fold change [12]	log2 fold change [13]	log2 fold change [14]	log2 fold change [15]	log2 fold change [16]	log2 fold change [17]	log2 fold change [18]	log2 fold change [19]	log2 fold change [20]
PSMD1 (UniProt Q99460)	0.042	0.146	-0.001	-0.278	0.015	0.028	-0.005	-0.026	0.043	0.059	-0.033	-0.064	0.051	0.016	0	0.087	-0.003	0.048	0.062	0.018
PURA (UniProt Q00577)	0.355	0.418	-0.087	-0.197	0.036	0.26	-0.095	-0.18	0.327	0.441	0.061	0.063	0.321	0.001	0.059	0.347	0.309	0.076	0.086	0.04
PARG (UniProt Q86W56)	0.036	-0.025	0.059	0.004	-0.126	-0.016	0.09	0.059	0.005	-0.126	0.003	-0.102	-0.19	0.051	-0.113	-0.068	0.044	0.115	0.034	-0.025
PCBP2 (UniProt F8VRH0)	-0.005	-0.051	0.165	-0.252	0.043	-0.201	0.139	-0.042	-0.306	-0.149	0.255	-0.319	0.106	0.155	0.105	0.009	0.066	-0.014	0.014	0.066
PPM1G (UniProt O15355)	-0.208	-0.381 (active)	0.066	0.087	-0.001	-0.073	0.098	0.089	0.017	-0.025	-0.086	-0.213	-0.165	0.187	0.108	-0.226	-0.088	-0.038	0.085	-0.104
PPP2R5E (UniProt Q16537)	-0.259 (active)	-0.404 (active)	-0.025	-0.034	-0.009	-0.165	0.018	0.099	-0.048	-0.99 (active)	-0.077	0.012	-0.069	0.005	0.083	-0.025	-0.008	0.074	0.021	-0.017
PPP2R5C isoform 4 (UniProt Q13362)	-0.069	-0.127	0.042	0.19	0.018	-0.099	-0.048	0.052	-0.003	-0.11	-0.04	0.009	-0.063	0.012	-0.068	-0.083	-0.003	-0.032	0.06	-0.025
PXK (UniProt Q7Z7A4)	-0.136	-0.077	0.04	0.029	0.004	-0.012	0.027	0.046	-0.028	-0.208	-0.023	0.004	-0.055	-0.033	0.03	-0.025	-0.027	-0.007	0.08	-0.048
PSPC1 (UniProt Q8WXF1)	-0.046	-0.167	0.1	0.031	0.003	-0.054	0.012	-0.058	0.041	0.029	0.007	-0.062	-0.068	0.041	-0.036	-0.342 (active)	0.002	-0.011	0.03	-0.028
PGGHG (UniProt Q32M88)	0.012	0.098	0.051	0.011	-0.094	-0.025	0.069	0.029	-0.025	-0.096	0.061	-0.014	0.009	0.04	-0.029	0.127	0.02	0.017	-0.086	-0.02
PIP4P1 isoform 2 (UniProt Q86T03)	-0.058	0.112	-0.003	0.008	0.009	-0.074	-0.012	-0.016	0.076	-0.262	0.014	-0.108	0.066	-0.005	0	0.039	-0.026	-0.059	-0.027	0.015
PML (UniProt P29590)	-0.051	-0.136	0.027	-0.021	-0.001	-0.024	-0.049	0.026	0.015	-0.045	-0.001	-0.038	-0.005	-0.051	0.024	-0.053	-0.008	-0.031	0.005	0
PRKCQ (UniProt Q04759)	-0.11	-0.17	0.031	0.001	-0.028	-0.047	0.021	0.049	-0.014	-0.496 (active)	-0.034	-0.903 (active)	-0.185	0.017	-0.047	-0.03	0.003	0.002	0.043	-0.025
POLD1 (UniProt P28340)	-0.061	-0.239 (active)	0.053	0.123	0	-0.005	0.027	-0.029	-0.03	-0.171	0.018	-0.052	-0.121	0.055	-0.01	-0.115	-0.004	-0.004	0.131	-0.029
PPP1R12A (UniProt O14974)	-0.136	-0.468 (active)	0.066	0.067	-0.028	-0.229	0	0.059	-0.016	-0.536 (active)	-0.048	-0.054	-0.187	0.01	-0.052	-0.187	-0.012	-0.197	0.057	-0.043
PRKCG (UniProt P05129)	-0.253	-0.062	0.058	0.086	-0.078	-0.117	0.058	0.044	0.093	-0.176	0.011	-0.373	-0.076	-0.025	0.088	-0.015	-0.021	-0.164	0.19	-0.02
